Source: PubChem (National Center for Advancing Translational Sciences (NCATS))
Vaccinia mCherry: inhibitors of vaccinia virus infection (mCherry reporter signal); Vaccinia virus mCherry reporter infection, fluorescence; Potency, µM (top dose mostly 36.5 µM), most hits filed as inhibitors; 310,000 tested, 0.63% active; AID 720579; calls by dose curve; tested in A549 cells; also: nearly all actives have a fitted effect of over 35% in size
LASV entry inh: inhibitors of Lassa virus binding or cell entry; Lassa virus pseudotype entry inhibition, cell reporter; Potency, µM (titrated, usually from 37.9 µM), most hits filed as inhibitors; 300,000 tested, 1.2% active; AID 540256; calls by dose curve; tested in HEK293 cells; also: nearly all actives have a fitted effect of over 50% in size
Marburg entry inh: blocks Marburg virus binding to or entry into cells. Marburg virus pseudotyped entry inhibition, cell reporter. Potency, µM (highest dose often 37.8 µM), usual class: inhibitors. 300,000 tested, 1.8% active; calls by dose curve; tested in HEK293 cells
CHX counter: counter-screen hit for Shiga toxin inhibitors, cycloheximide; cell reporter, cycloheximide protein synthesis inhibition counterscreen; max response, %; 300,000 tested, 12% active; AID 2314; in the data active = max response mostly above about 13%, no sharp cut-off; inactive = mostly below about 14%; also: read at 38.3 µM for the half of the compounds with a filed dose
VACV Venus inh: vaccinia inhibition (Venus reporter); 330,000 tested, 0.46% active; AID 720580; Vaccinia virus Venus reporter expression, fluorescence; Potency, µM (top dose mostly 36.5 µM), hits mostly inhibitors; calls by dose curve; tested in A549 cells; also: nearly all actives have a fitted effect of over 30% in size
Shiga inhibitor: blocks Shiga toxin action in Vero cells; Vero cells, Shiga toxin protein synthesis inhibition reporter; inhibition, % at 38.7 µM; 290,000 tested, 9.2% active; in the data active = inhibition mostly above about 28%, no sharp cut-off; inactive = mostly below about 43%
Large screens that a line does not name were inactive. Many of the other results were omitted from the sample, so hits are more common in it than they were.

CCOC(=O)N1CCN(C(=O)CN(C)S(=O)(=O)c2ccc(F)cc2)CC1	none
CC(C)n1cnc2c(oc3ccccc32)c1=O	LASV entry inh inconclusive, Marburg entry inh inconclusive, CHX counter 32, Shiga inhibitor 67
COC(CN(C)C(=O)C1CCCN(S(=O)(=O)c2ccc3c(c2)oc(=O)n3C)C1)OC (centres undefined)	none (no result: Vaccinia mCherry, LASV entry inh, Marburg entry inh, VACV Venus inh)
Cc1cccc(C(=O)NCc2nc(-c3cccc(NC(=O)c4ccoc4C)c3)oc2C)n1	none (no result: LASV entry inh, Marburg entry inh, CHX counter, Shiga inhibitor)
CCc1ccc2oc(-c3cccc(N)c3)nc2c1	LASV entry inh inconclusive, Marburg entry inh inconclusive
CC(=O)c1ccc(N2CCN(C(=O)CN(C)S(=O)(=O)c3cnc[nH]3)CC2)cc1	Marburg entry inh inconclusive, CHX counter 39
CCn1c2ccccc2c2cc(/C=N/n3cnnc3)ccc21	Marburg entry inh inconclusive, VACV Venus inh inconclusive
CN[C@@H]1C[C@@H](c2ccc(Cl)c(Cl)c2)c2ccccc21	LASV entry inh 13µM, Marburg entry inh 4.6µM (no result: Vaccinia mCherry, VACV Venus inh)
COc1ccc(CCNC(=O)C2CCC(=O)N2S(=O)(=O)c2ccc(C)cc2)cc1 (centres undefined)	none (no result: Vaccinia mCherry, LASV entry inh, Marburg entry inh, VACV Venus inh)
COc1ccc(S(=O)(=O)NCCc2cn3ccsc3n2)cc1OC	none (no result: Marburg entry inh, CHX counter, Shiga inhibitor)
COc1ccc(NC(=O)c2ccc(-n3cncn3)c([N+](=O)[O-])c2)cc1OC	none (no result: CHX counter, Shiga inhibitor)
Cc1cc(C)c2c(=O)cc(C(=O)Nc3sc4c(c3C(=O)NCc3ccco3)CCCC4)oc2c1	LASV entry inh inconclusive (no result: CHX counter, Shiga inhibitor)
Cc1ccc(S(=O)(=O)c2nc(-c3ccccc3)oc2SCC(=O)NC2CCCCC2)cc1	none (no result: CHX counter, Shiga inhibitor)
CCCC1(c2ccccc2)NC(=O)N(C/C=C/Cl)C1=O (centres undefined)	none
O=C(NCCc1cn2ccccc2n1)c1cc(COc2ccc3ncccc3c2)on1	Vaccinia mCherry inconclusive, Marburg entry inh 5.62µM
COc1ccc(C2=NO[C@@H]3C(=O)N(c4ccc5c(c4)OCCO5)C(=O)[C@H]23)cc1OC	CHX counter 38, Shiga inhibitor 48 (no result: Vaccinia mCherry, VACV Venus inh)
O=C(NC(=S)NNC(=O)c1cccs1)c1ccco1	CHX counter 29 (no result: Vaccinia mCherry, VACV Venus inh)
CC(C)OC(=O)Nc1ccc2c(c1)N(C(=O)N1CCN(C)CC1)c1ccccc1CC2	LASV entry inh inconclusive, Marburg entry inh inconclusive, CHX counter 30
C=CCNC(=S)Nc1ccc(Br)cc1F	VACV Venus inh inconclusive
N=c1c2c(n(Cc3ccc(Cl)cc3)c3c1CCC3)CCC2	LASV entry inh inconclusive, Marburg entry inh inconclusive, VACV Venus inh inconclusive
O=c1[nH]c(Cc2ccc(F)cc2)nc2scc(-c3ccc(F)cc3)c12	Marburg entry inh inconclusive, CHX counter 17.5
CC(NC(=O)Cc1ccc(S(=O)(=O)N2CCOCC2)s1)c1ccc(Cl)cc1Cl (centres undefined)	Marburg entry inh inconclusive (no result: CHX counter, Shiga inhibitor)
Cc1cnc(C(=O)N(CCCn2ccnc2)C2C(=O)Nc3ccccc3N=C2c2ccccc2)cn1 (centres undefined)	none (no result: LASV entry inh, Marburg entry inh, CHX counter, Shiga inhibitor)
COc1ccc(Nc2oc(-c3ccc(F)cc3)nc2C#N)cc1	LASV entry inh inconclusive, CHX counter 35, Shiga inhibitor 73
CC12C=C(C=Cc3ccc(C(F)(F)F)cc3)C(C)(C1)C(c1ccc(C(F)(F)F)cc1)CC2=O (centres undefined)	none (no result: Vaccinia mCherry, LASV entry inh, CHX counter, VACV Venus inh, Shiga inhibitor)
O=C(NNC(=O)c1ccccc1Br)c1cccc(Cl)c1	Marburg entry inh inconclusive, CHX counter 83, Shiga inhibitor 50 (no result: Vaccinia mCherry, VACV Venus inh)
O=c1c2ccccc2nc(/C=C/c2ccc([N+](=O)[O-])o2)n1CCCO	Vaccinia mCherry inconclusive, LASV entry inh 4.47µM, Marburg entry inh 2µM, CHX counter 17.7, VACV Venus inh inconclusive
Cc1ccc(-c2nn3c(C)nnc3c3ccccc23)cc1S(=O)(=O)NCc1ccco1	LASV entry inh inconclusive, CHX counter 51, Shiga inhibitor 37
NC(=O)N/N=C/c1ccc(N2CCOCC2)s1	LASV entry inh inconclusive
Cc1c(Cl)cccc1NC(=S)NCCc1ccc(C(F)(F)F)cc1	LASV entry inh inconclusive, Marburg entry inh 10µM
Cc1ncc2c(c1CNC(=O)c1cncs1)CCN(C(=O)c1ccc(C(F)(F)F)cc1)C2	none (no result: LASV entry inh, Marburg entry inh, CHX counter, Shiga inhibitor)
CCCn1c(SCC(=O)NC(C)(C)C)nnc1-c1ccco1	none
Cn1cccc1C(=O)OCC(=O)Nc1ccc2c(c1)CCC2	none (no result: Vaccinia mCherry, VACV Venus inh)
COCCCN(C(=O)CSCC(=O)Nc1cccc(C)c1)c1c(N)n(Cc2ccccc2)c(=O)[nH]c1=O	none (no result: CHX counter, Shiga inhibitor)
COc1cccc(C(=O)Nc2nc(-c3nnn(-c4cccc(Cl)c4C)c3C)ns2)c1	none (no result: Marburg entry inh, CHX counter, Shiga inhibitor)
CCOc1ccc(S(=O)(=O)NCC(c2ccco2)S(=O)(=O)c2cccs2)cc1 (centres undefined)	LASV entry inh inconclusive (no result: Marburg entry inh, CHX counter, Shiga inhibitor)
Cc1c(C(=O)OC(C)C)sc(N)c1C(=O)OC(C)C	Vaccinia mCherry inconclusive, LASV entry inh inconclusive, CHX counter 32, VACV Venus inh inconclusive, Shiga inhibitor 107
COc1ccc(Nc2oc(COc3ccccc3F)nc2C#N)cc1	none (no result: LASV entry inh, Marburg entry inh)
N#C/C(=C\c1ccncc1)c1nc2c(s1)CCCC2	CHX counter 21, Shiga inhibitor 42 (no result: LASV entry inh, Marburg entry inh)
O=C(c1ccc(-c2ccccc2Cl)o1)N1CCC1	none (no result: CHX counter, Shiga inhibitor)
CCCC(=O)Nc1sc(C(=O)Nc2cccc(N)c2)c(C)c1C(=O)OC	LASV entry inh inconclusive, Marburg entry inh inconclusive, CHX counter 51, Shiga inhibitor 59
Cc1ccc(CN(C(=O)Cn2nnc3ccccc32)C(C(=O)NCc2ccco2)c2ccc(C)o2)cc1 (centres undefined)	CHX counter 16, VACV Venus inh inconclusive, Shiga inhibitor 42 (no result: Vaccinia mCherry)
O=c1[nH]c2ccccc2nc1/C=C/c1ccc(O)cc1	LASV entry inh inconclusive, Marburg entry inh inconclusive, CHX counter 42, Shiga inhibitor 70
COc1ccc(NC2CCCN(C(=O)c3ccc(C)nc3)C2)cc1 (centres undefined)	none
O=C(N/N=C/c1ccccc1OC(F)F)NC1CCCCC1	Marburg entry inh inconclusive
O=C(Cc1ccc(Br)cc1)c1ccc(O)cc1O	LASV entry inh inconclusive, CHX counter 49, Shiga inhibitor 186 (no result: Vaccinia mCherry)
CC(C)c1ccc(C2NC(C(=O)O)CS2)cc1 (centres undefined)	none (no result: Vaccinia mCherry, VACV Venus inh)
Cc1cc(C)c(NC(=O)C2CSCCS2)c(C)c1 (centres undefined)	Marburg entry inh inconclusive, CHX counter 20.2, Shiga inhibitor 57.1 (no result: Vaccinia mCherry, VACV Venus inh)
O=C(CSc1ccc(Cl)cc1)N1N=CCC1c1ccccc1 (centres undefined)	Shiga inhibitor 72.6
N#CC(=C1CCCC1)c1nc(-c2ccccc2)cs1	CHX counter 54.3, VACV Venus inh inconclusive, Shiga inhibitor 103.4
O=[N+]([O-])c1ccc(C2=NCCO2)cc1	CHX counter 39, Shiga inhibitor 74 (no result: LASV entry inh, Marburg entry inh)
O=C(Nc1ccc(SC(F)F)cc1)C12CCC(CC1)C2	CHX counter 19, Shiga inhibitor 77
O=C(NNC(=S)Nc1ccccc1Cl)c1ccncc1	CHX counter 15.2
NS(=O)(=O)c1ccc(NC(=S)NC2CCCC2)cc1	Marburg entry inh inconclusive
CC1=C(C(=O)Nc2cccnc2)C(c2ccc(Cl)cc2)n2nc(-c3ccccc3)nc2N1 (centres undefined)	Marburg entry inh inconclusive (no result: CHX counter, Shiga inhibitor)
CCCn1nnc(NC(=O)c2ccc(OC)cc2)n1	CHX counter 37
